Assay outcomes as filed in PubChem BioAssay.
Shown are actives, neighbours in structure and some others; about 11% of the full set was active somewhere.
USP17 block – inhibitors of human USP17 deubiquitinase; Ubiquitin carboxyl-terminal hydrolase 17-like protein 5 (Homo sapiens), A8MUK1; hit rate 6.5% among 47,000; purified USP17, Ub-rhodamine cleavage fluorescence, 3 h; inhibition, % at 50 µM; AID 1645855, 2021
USP30 inh – inhibitors of human USP30 deubiquitinase; AID 1645860, 2021; purified USP30, Ub-rhodamine cleavage fluorescence; hit rate 5.3% among 47,000; Ubiquitin carboxyl-terminal hydrolase 30 (Homo sapiens), Q70CQ3; inhibition, % at 25 µM
Target sequence (Q70CQ3 whole entry, looked up): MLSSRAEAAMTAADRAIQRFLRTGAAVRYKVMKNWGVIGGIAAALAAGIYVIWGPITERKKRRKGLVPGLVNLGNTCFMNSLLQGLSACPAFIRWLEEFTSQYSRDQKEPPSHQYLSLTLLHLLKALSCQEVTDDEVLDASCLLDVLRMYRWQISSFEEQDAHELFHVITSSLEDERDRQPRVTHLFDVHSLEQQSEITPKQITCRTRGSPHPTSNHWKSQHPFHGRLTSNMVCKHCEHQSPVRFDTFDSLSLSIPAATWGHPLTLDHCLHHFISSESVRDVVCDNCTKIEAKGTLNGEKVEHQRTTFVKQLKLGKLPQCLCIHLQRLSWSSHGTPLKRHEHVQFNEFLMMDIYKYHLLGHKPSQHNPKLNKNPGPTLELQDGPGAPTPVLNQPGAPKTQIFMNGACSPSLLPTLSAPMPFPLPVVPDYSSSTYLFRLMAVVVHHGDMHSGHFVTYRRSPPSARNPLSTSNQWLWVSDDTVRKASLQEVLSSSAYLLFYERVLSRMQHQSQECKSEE
USP28 block – inhibitors of human USP28 deubiquitinase; purified USP28, Ub-rhodamine cleavage fluorescence, 30 min; hit rate 3% among 47,000; Ubiquitin carboxyl-terminal hydrolase 28 (Homo sapiens), Q96RU2; inhibition, % at 25 µM
Starred values were filed as active, the others as inactive; i = inactive; . = no result shown. No stated cut-off is given here; in the data, active means inhibition above about 30%; inactive means the rest.

SMILES	USP17 block	USP30 inh	USP28 block
COc1cc2c(cc1OC)-c1cc(Nc3ccc(Br)cc3)nc(=O)n1CC2	25	53*	23
Cc1nn(CC(=O)N2CCc3ccccc32)c(C)c1S(=O)(=O)N(C)C	-4	-6	-9
O=C(COc1ccc(F)cc1)Nc1ccc2c(c1)CCC(=O)N2Cc1ccccc1	.	12	10
O=C(c1ccc(Cl)cc1)[C@@H]1[C@H](C(=O)OC(c2ccccc2)c2ccccc2)N2c3ccccc3C=CC2[C@@]12C(=O)Nc1ccccc12 (stereo partly specified)	-11	-312	-86
O=C(C[C@@H]1CCN2C[C@@H]1CCCOc1ccccc1CN(C(=O)c1ccccc1)CC2=O)N1CCOCC1	-1	10	0
CC1OC2CC(=O)OC2C2=C1C(=O)c1c(O)c3c(c(O)c1C2=O)C1CC(OC2CCC(O)C(C)O2)C3(O)C(C)O1 (stereo unspecified)	-88	i	-133
CCCNC(=O)CN1C(=O)c2ccccc2C1c1c[nH]c2ccccc12 (stereo unspecified)	-3	-9	-2
Cc1cc(C)cc(NC(=O)Nc2ccccc2OCc2cc(=O)n3c(ncn3C(C)C)n2)c1	-10	-27	-6
O=C(Cn1cc(N2CCOCC2)c(=O)[nH]c1=O)OCc1ccccc1	-12	0	-16
O=C(Nc1ccccc1F)N1CCCN(CCn2cccn2)CC1	-19	-1	-11
CCOC(=O)C1CCCN(C(=O)C(=O)c2cn(CC(=O)N3CCCCC3)c3ccccc23)C1 (stereo unspecified)	34*	0	8
Cc1ccc(CSc2nnc(-c3cnccn3)n2Cc2ccco2)cc1	4	-17	5
Cc1ccc(CN2CCCn3nc(C(=O)NCc4ccccc4F)cc3C2=O)cc1	12	9	13
COc1cccc(/C(C#N)=C/c2c(-c3ccc(Cl)cc3)nc3cc(C)ccn23)c1	1	15	12
COc1ccc(-c2cn3c4c(=O)n(C)c(=O)n(C)c4nc3n2CCc2ccccc2)cc1OC	6	21	3
Cn1c2ccc(F)cc2c2ncn(Cc3cccnc3)c(=O)c21	-1	31*	9
Cc1noc(-c2cccn(Cc3cccc(C(F)(F)F)c3)c2=O)n1	13	14	76*
O=C(CN1C(=O)C2CCCC2=Nc2ccccc21)Nc1cc(F)ccc1F (stereo unspecified)	60*	6	9
O=C(NCc1ccccc1F)C1CCCN(S(=O)(=O)N2CCCCC2)C1 (stereo unspecified)	10	13	11
O=C(COc1cccnc1[N+](=O)[O-])N1CCC(Cc2ccccc2)CC1	-14	26	-4
Cc1nn(-c2nc3ccccc3[nH]2)c2c1C(c1ccsc1)CC(=O)N2 (stereo unspecified)	45*	14	-3
COc1cccc(NC(=O)C(C)OC(=O)c2ccc(NS(=O)(=O)c3ccc(F)c(F)c3)cc2)c1 (stereo unspecified)	-52	-38	-6
CN1CCN(CCNC(=O)c2cn3ccnc(-c4ccccc4)c3n2)CC1	-5	-16	-1
COc1ccc(CCNC(=O)c2cc(C3CC3)nc3c2cnn3C(C)C)cc1	16	-6	68*
COc1ccc(-c2cnc([C@@H]3COCCN3C3CCN(C)CC3)[nH]2)cc1	-53	-33	-11
SMILES	USP17 block	USP30 inh	USP28 block
CC(=O)c1ccc(N2CCN(CC(=O)Nc3ccccc3)CC2)cc1	-56	15	0
CNC(=O)c1cnc2n1CC(c1cccc(C(F)(F)F)c1)CC2 (stereo unspecified)	-10	15	8
Cc1c(CN2CCOC(C)(C(=O)N(C)C)C2)[nH]c2ccc(F)cc12 (stereo unspecified)	-7	-20	-14
Cc1nc(-c2cc(S(=O)(=O)N3CCCCCC3)cn2C)sc1C(=O)N1CCCC1	7	17	0
CC(C)c1nnc(-c2ccc(=O)n(CC(=O)Nc3ccccc3)c2)o1	.	0	0
Cc1ccc(C)c(C(=O)Cn2c(=O)c3c(ncn3CCC(C)C)n(Cc3ccccc3)c2=O)c1	-13	-43	-5
CCCCc1nc2sc3c(SCC(=O)OC)ncnc3c2c2c1CCC2	-5	-13	26
Cc1ccc(CN2CCc3nc4cc(C5CC5)[nH]n4c(=O)c3C2)s1	0	32*	15
CN1c2ccccc2CN(CC(N)=O)CC1Cc1ccccc1 (stereo unspecified)	-172	i	-228
CCOc1ccc(-c2ccc3nnc(SCC(=O)Nc4ccc(F)cc4)n3n2)cc1	.	33*	-4
COc1ccc(NC(=O)COc2ccccc2-c2nnc(-c3ccccc3)o2)cc1	35*	33*	8
O=C(NCCN1CCCC1)C1CCN(c2cnc(N3CCCCC3)nc2)CC1	-25	-44	78*
COc1ccccc1NS(=O)(=O)c1ccc2oc(SCC(=O)c3ccccc3)nc2c1	1	3	64*
CC(C)c1ccc(NC(=O)c2c(-c3ccccc3)nnc3ccccc23)cc1	8	24	4
CC1CCC2(OC1)OC1CC3C4CCC5CC(O)CCC5(C)C4=CC(=O)C3(C)C1C2C (stereo unspecified)	1	0	-6
Cc1cc(=O)oc2cc(OCC(=O)NCc3ccncc3)ccc12	5	10	-1
O=C1CC(c2nc3ccccc3n2CCOc2ccc(Cl)cc2)CN1c1ccccc1 (stereo unspecified)	66*	72*	25
O=C1CN(C(=O)CC2CCCCC2)C(c2ccccc2)c2cc(Br)ccc2N1 (stereo unspecified)	12	41*	25
CSc1ccc(CCNC(=O)CCc2nc3cccnc3n2Cc2ccccc2)cc1	2	-30	-2
Cc1cccc(-n2cc(-c3ccccc3)c3c(NCc4ccccn4)ncnc32)c1	0	21	7
COc1ccc(S(=O)(=O)c2c[nH]c3ccc(C)cc3c2=O)cc1Cl	37*	15	23
CCSc1nc(N)c2c3c(sc2n1)COC(C(C)C)C3 (stereo unspecified)	-10	-88	-12
Cc1oc2ncnc(Oc3ccc(F)cc3)c2c1C	29	41*	14
COc1ccc(-c2cc3c(=O)n(CC(=O)Nc4ccc(Cl)cc4)ccn3n2)cc1	19	19	11
CN1CC(=O)N(C2CCNC2)Cc2c(NCc3ccc(Cl)cc3)ncnc21 (stereo unspecified)	-24	9	31*
SMILES	USP17 block	USP30 inh	USP28 block
CCc1c(C)c(C#N)c2nc3ccccc3n2c1N1CCN(C2CCCC2)CC1	62*	23	12
COc1ccc([N+](=O)[O-])cc1NS(=O)(=O)c1cc(C(=O)NCc2cccnc2)ccc1Cl	-21	17	0
Cc1cc(C(=O)NCC2CCCO2)c2cccc(C)c2n1 (stereo unspecified)	-32	-50	-7
Cc1ccc(NC(=O)c2cnc3ccccc3n2)cc1Cl	2	-162	-30
O=C1CCSc2ccc(Cl)cc2N1Cc1ccc(Cl)cc1	13	30	42*
O=C(Nc1nc2c(s1)COCC2)c1cc(-c2ccco2)on1	25	-86	6
O=C(O)c1c(CNCc2cccs2)c2ccccc2n1Cc1cccc(F)c1	47*	-2	-12
COc1ccc(C(=O)N2CCC[C@H](Cn3nnc(-c4cccnc4)n3)C2)cc1	13	12	3
O=C(Oc1coc(CSc2ncccn2)cc1=O)c1cccc(F)c1	5	-50	7
